Where a name gives a salt, the structure may show the parent alone. ± gives the standard deviation of the averaged measurements.
Legend:
[1] = tested on: Saccharomyces cerevisiae BY4741 SeMeCo community; assay: mean cell size (pixel area) (pixels); higher = larger cells; settings: 10 µM; 24 h; SM minimal medium
Method in brief: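 The test system was a fluorescent Saccharomyces cerevisiae BY4741 community with four plasmids, each restoring one auxotrophy and carrying a fluorescent marker. Cells were grown for 24 h in SM medium with drug at a final 10 µM in 384-well plates, then fixed with paraformaldehyde and imaged by automated confocal microscopy for Harmony analysis of mean cell pixel area per well. Values represent the average of 3 replicates. Same SeMeCo high-content imaging drug screen: Selleck FDA-approved drugs at 10 µM, 24 h in SM medium, 384-well plates, 3 replicates.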

[2] = tested on: Saccharomyces cerevisiae BY4741 SeMeCo community; assay: z-score of prototroph abundance vs DMSO median; higher = larger share of this subpopulation than in DMSO controls; settings: 10 µM; 24 h; SM minimal medium; subpopulation (auxotrophy): Prototroph
Method in brief: (§1)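 A community of Saccharomyces cerevisiae BY4741 was built from four plasmids that each restored one auxotrophy and encoded a distinct fluorescent protein. Pre-grown overnight to OD600 1.0 and diluted to 0.3, it was dispensed at 70 µl into 384-well plates acoustically predosed with library drugs for a final 10 µM, and grown 24 h in minimal SM medium. Cells were then paraformaldehyde-fixed and imaged by automated confocal microscopy. Thresholds and autofluorescence correction came from single-auxotroph fluorescent strains, and each subpopulation's abundance was scored as a z-score relative to the vehicle-well median.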

[3] = tested on: Saccharomyces cerevisiae BY4741 SeMeCo community; assay: z-score of subpopulation abundance vs DMSO median, subpopulation auxotrophic for L; higher = larger share of this subpopulation than in DMSO controls; settings: 10 µM; 24 h; SM minimal medium; subpopulation (auxotrophy): L
Method in brief: as §1

[4] = tested on: Saccharomyces cerevisiae BY4741 SeMeCo community; assay: z-score of subpopulation abundance vs DMSO median, subpopulation auxotrophic for LM; higher = larger share of this subpopulation than in DMSO controls; settings: 10 µM; 24 h; SM minimal medium; subpopulation (auxotrophy): LM
Method in brief: as §1

[5] = tested on: Saccharomyces cerevisiae BY4741 SeMeCo community; assay: z-score of subpopulation abundance vs DMSO median, subpopulation auxotrophic for HM; higher = larger share of this subpopulation than in DMSO controls; settings: 10 µM; 24 h; SM minimal medium; subpopulation (auxotrophy): HM
Method in brief: as §1

[6] = tested on: Saccharomyces cerevisiae BY4741 SeMeCo community; assay: z-score of subpopulation abundance vs DMSO median, subpopulation auxotrophic for HU; higher = larger share of this subpopulation than in DMSO controls; settings: 10 µM; 24 h; SM minimal medium; subpopulation (auxotrophy): HU
Method in brief: as §1

[7] = tested on: Saccharomyces cerevisiae BY4741 SeMeCo community; assay: z-score of subpopulation abundance vs DMSO median, subpopulation auxotrophic for UM; higher = larger share of this subpopulation than in DMSO controls; settings: 10 µM; 24 h; SM minimal medium; subpopulation (auxotrophy): UM
Method in brief: as §1

[8] = tested on: Saccharomyces cerevisiae BY4741 SeMeCo community; assay: z-score of subpopulation abundance vs DMSO median, subpopulation auxotrophic for HL; higher = larger share of this subpopulation than in DMSO controls; settings: 10 µM; 24 h; SM minimal medium; subpopulation (auxotrophy): HL
Method in brief: as §1

[9] = tested on: Saccharomyces cerevisiae BY4741 SeMeCo community; assay: z-score of subpopulation abundance vs DMSO median, subpopulation auxotrophic for HLU; higher = larger share of this subpopulation than in DMSO controls; settings: 10 µM; 24 h; SM minimal medium; subpopulation (auxotrophy): HLU
Method in brief: as §1

[10] = tested on: Saccharomyces cerevisiae BY4741 SeMeCo community; assay: z-score of subpopulation abundance vs DMSO median, subpopulation auxotrophic for HUM; higher = larger share of this subpopulation than in DMSO controls; settings: 10 µM; 24 h; SM minimal medium; subpopulation (auxotrophy): HUM
Method in brief: as §1

[11] = tested on: Saccharomyces cerevisiae BY4741 SeMeCo community; assay: z-score of subpopulation abundance vs DMSO median, subpopulation auxotrophic for LUM; higher = larger share of this subpopulation than in DMSO controls; settings: 10 µM; 24 h; SM minimal medium; subpopulation (auxotrophy): LUM
Method in brief: as §1

[12] = tested on: Saccharomyces cerevisiae BY4741 SeMeCo community; assay: z-score of subpopulation abundance vs DMSO median, subpopulation auxotrophic for HLUM; higher = larger share of this subpopulation than in DMSO controls; settings: 10 µM; 24 h; SM minimal medium; subpopulation (auxotrophy): HLUM
Method in brief: as §1

[13] = tested on: Saccharomyces cerevisiae BY4741 SeMeCo community; assay: z-score of subpopulation abundance vs DMSO median, subpopulation auxotrophic for U; higher = larger share of this subpopulation than in DMSO controls; settings: 10 µM; 24 h; SM minimal medium; subpopulation (auxotrophy): U
Method in brief: as §1

[14] = tested on: Saccharomyces cerevisiae BY4741 SeMeCo community; assay: z-score of subpopulation abundance vs DMSO median, subpopulation auxotrophic for H; higher = larger share of this subpopulation than in DMSO controls; settings: 10 µM; 24 h; SM minimal medium; subpopulation (auxotrophy): H
Method in brief: as §1

[15] = tested on: Saccharomyces cerevisiae BY4741 SeMeCo community; assay: z-score of subpopulation abundance vs DMSO median, subpopulation auxotrophic for HLM; higher = larger share of this subpopulation than in DMSO controls; settings: 10 µM; 24 h; SM minimal medium; subpopulation (auxotrophy): HLM
Method in brief: as §1

[16] = tested on: Saccharomyces cerevisiae BY4741 SeMeCo community; assay: z-score of subpopulation abundance vs DMSO median, subpopulation auxotrophic for M; higher = larger share of this subpopulation than in DMSO controls; settings: 10 µM; 24 h; SM minimal medium; subpopulation (auxotrophy): M
Method in brief: as §1

[17] = tested on: Saccharomyces cerevisiae BY4741 SeMeCo community; assay: z-score of subpopulation abundance vs DMSO median, subpopulation auxotrophic for LU; higher = larger share of this subpopulation than in DMSO controls; settings: 10 µM; 24 h; SM minimal medium; subpopulation (auxotrophy): LU
Method in brief: as §1

SMILES | mean cell size [1] | z-score of prototroph abundance [2] | z-score of subpopulation abundance [3] | z-score of subpopulation abundance [4] | z-score of subpopulation abundance [5] | z-score of subpopulation abundance [6] | z-score of subpopulation abundance [7] | z-score of subpopulation abundance [8] | z-score of subpopulation abundance [9] | z-score of subpopulation abundance [10] | z-score of subpopulation abundance [11] | z-score of subpopulation abundance [12] | z-score of subpopulation abundance [13] | z-score of subpopulation abundance [14] | z-score of subpopulation abundance [15] | z-score of subpopulation abundance [16] | z-score of subpopulation abundance [17]
CN(C)CCn1nnnc1SCC1=C(C(=O)O)N2C(=O)[C@@H](NC(=O)Cc3csc(N)n3)[C@H]2SC1 [Cefotiam hydrochloride] | 12.24 ± 0.031 | -1.4 | 1.99 | 1.06 | 1.4 | 0.76 | 1.04 | 1.92 | 1.21 | 0.5 | 1.11 | 0.99 | – | – | – | – | –
CCN(CC)C(=O)N1CCN(C)CC1 [Diethylcarbamazine citrate] | 12.6 ± 0.14 | 0.16 | -0.21 | -0.13 | -0.19 | -0.43 | 0.18 | -1.04 | -0.06 | 0.13 | -0.5 | -0.66 | 0.67 | -0.57 | 0.15 | – | –
Nc1nc(N)nc(-c2cc(Cl)ccc2Cl)n1 [Irsogladine] | – | 1.03 | -0.15 | 0.16 | -0.68 | -0.69 | -1.92 | -0.18 | 0.75 | -1.16 | -0.45 | -0.22 | -1.06 | -0.31 | -0.41 | – | –
CC(Cc1ccc(O)c(O)c1)C(C)Cc1ccc(O)c(O)c1 (centres undefined) [Nordihydroguaiaretic acid (NDGA)] | 12.5 ± 0.17 | 0.67 | 0.06 | 0.02 | -0.39 | -0.76 | -0.5 | -0.39 | – | -0.77 | 0.39 | -0.44 | -0.02 | -1.01 | -0.39 | -0.1 | -0.29
CN1CCN(CCCN2c3ccccc3Sc3ccc(C(F)(F)F)cc32)CC1 [Trifluoperazine 2HCl] | 12.1 ± 0.41 | 0.01 | -0.42 | -0.04 | 0.33 | 0.54 | 0.11 | -0.59 | – | 0.42 | 0 | -0.04 | 0.38 | -0.58 | -0.79 | -0.02 | -0.4
Cc1cnc(NC(=O)C2=C(O)c3ccccc3S(=O)(=O)N2C)s1 [Meloxicam] | 12.77 ± 0.087 | 1.47 | -0.61 | -0.94 | -0.89 | -0.61 | – | -0.41 | – | -0.88 | -1.43 | -0.98 | -0.19 | -0.59 | -1.09 | -0.52 | -0.98
Cc1ccc2c(Cl)cc(Cl)c(O)c2n1 [Chlorquinaldol] | 14.5 ± 0.18 | -18.8 | 0.46 | 9.8 | 33.5 | 7.3 | -1.95 | 19.8 | – | 15.8 | 16.2 | 114 | -6.35 | 9.18 | 107 | 7.61 | -2.2

Source: the supplement of paper PMC8975748
